Source: PubChem BioAssay (NCI)
About 83,000 compounds went through this panel and 20% of them were active in at least one assay; those are over-represented in the sample as a whole.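 The endpoint reported here, percent growth, reads 100 for growth as untreated, 0 for no net growth and -100 for all cells dead.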 Activity calls are given as the source filed them. Rule for the calls: active = growth percent below 10; inactive = the rest.

System: SK-MEL-2 melanoma
Assay: NCI-60 one-dose screen, 48 h (100 = growth as untreated, 0 = no growth, -100 = all killed)
Conditions: 10 µM unless noted

SMILES	growth
O=C(COc1ccc(NC(=O)Nc2ccc(Cl)cc2)cc1)N/N=C/c1ccccc1	-84.3% (active)
COc1cc(/C=C/C(=O)c2ccccc2)ccc1Oc1nc(Nc2ccc(F)cc2)nc(N(C)C)n1	-38% (active)
CN(C)CCCNC(=O)c1cc(NC(=O)c2cc(NC(=O)c3ccc(/C=C/c4ccccc4)cc3)cn2C)cn1C	60.6% (inactive)
COc1ccc(C(=O)/C=C/c2ccc(Oc3nc(Nc4ccc(F)cc4)nc(N(C)C)n3)c(OC)c2)cc1	-8.47% (active)
CN(C)CCOc1ccc(C(=O)C2[C@H](c3ccc(Cl)cc3)[C@@H](c3ccccc3)NC23C(=O)Nc2ccc(Br)cc23)cc1 (some centres not stated)	54.1% (inactive)
COc1ccc(-c2ccc(SCC(=O)NCCc3ccc(S(N)(=O)=O)cc3)nn2)cc1	79.8% (inactive)
Cc1nc(Nc2ncc(C(=O)Nc3c(C)cccc3Cl)s2)cc(N2CCN(CCCNC(=O)COc3ccc(C4CCC(=O)NC4=O)cc3)CC2)n1 (configuration not stated)	109% (inactive)
C=C1CCC2C3(C)COC(c4ccc(F)cc4)OC3CCC2(C)C1C/C=C1/C(=O)OCC1O (configuration not stated)	-63.2% (active)
O=c1onc(-c2cc3ccccc3nc2Cl)n1-c1cccc2ccccc12	19.6% (inactive)
O=C1NC(=O)/C(=C/c2ccccc2OCc2cc3ccccc3nc2Cl)S1	88.6% (inactive)
O=C(COc1ccc(NC(=O)Nc2ccc(Cl)c(Cl)c2)cc1)N=Nc1c(O)[nH]c2ccc(Br)cc12	-71.6% (active)
COc1cccc(/C=C/c2nc3ccccc3c(=O)n2CC(=O)Nc2ccc(Cl)cc2)c1	111% (inactive)
COc1ccc(C(=O)/C=C/c2cccc(Cl)c2)cc1S(N)(=O)=O	80.9% (inactive)
COc1cc(C2CC(c3cc(OC)c(OC)c(OC)c3)=NN2c2ccccc2)ccc1OCc1ccc(C)cc1 (configuration not stated)	88.1% (inactive)
CCOP(=O)(OCCCl)c1nc(-c2ccc(C)cc2)oc1NCc1ccccc1 (configuration not stated)	87% (inactive)
Cc1ccccc1[C@H]1C(C(=O)c2ccc(Cl)cc2)C2(N[C@@H]1c1ccccc1)C(=O)Nc1ccccc12 (some centres not stated)	-76.3% (active)

SMILES	growth
Cc1ccccc1[C@H]1C(C(=O)c2ccc(Cl)cc2)C2(N[C@@H]1c1ccccc1)C(=O)Nc1ccc(Br)cc12 (some centres not stated)	-11.2% (active)
Cc1cc(=O)oc2cc(OCCOc3ccc(/C=C/C(=O)Nc4ccccc4N)cc3)ccc12	59.1% (inactive)
Cn1cc(NC(=O)c2cc(NC(=O)c3ccc(/C=C/c4ccccc4)cc3)cn2C)cc1C(=O)NCCCN1CCOCC1	99.6% (inactive)
CCCn1cc(-c2nc(Nc3ccc(C(=O)NCCCCNc4cccc5c4C(=O)N(C4CCC(=O)NC4=O)C5=O)cc3)nc3[nH]ccc23)cn1 (configuration not stated)	10.4% (inactive)
COc1c(F)ccc(C(=O)Nc2ccc3nc(NC(=O)C4CCCN(S(=O)(=O)c5ccc(C(F)(F)F)cc5)C4)sc3c2)c1F (configuration not stated)	84.7% (inactive)
Cn1nc(C(F)(F)F)cc1-c1cc(Cl)c(COc2ccc(Cl)cc2)c(-c2ccc(Cl)c(C(F)(F)F)c2)c1O	-81.6% (active)
COc1ccc(C(=O)/C=C/c2ccccc2Br)cc1S(N)(=O)=O	81.2% (inactive)
COc1ccc2c(c1)c(/C=N/Nc1ccc3ccccc3n1)cn2C	81.8% (inactive)
COc1c(F)ccc(C(=O)Nc2ccc3nc(NC(=O)C4CCCN(S(=O)(=O)c5ccc(Br)c(F)c5)C4)sc3c2)c1F (configuration not stated)	88.6% (inactive)
COc1cc(OC)cc(-c2cc3ccc(N(C)C)cc3c(=O)[nH]2)c1	33.6% (inactive)
CC12CC[C@@H]3[C@]4(C)COC(c5cn[nH]c5-c5ccc(Br)cc5)O[C@@H]4CC[C@@]3(C)[C@@H]1CC(C1=CCOC1=O)O2 (some centres not stated)	52.4% (inactive)
CC12CC[C@@H]3[C@]4(C)COC(c5cn[nH]c5-c5cccc(Cl)c5)O[C@@H]4CC[C@@]3(C)[C@@H]1CC(C1=CCOC1=O)O2 (some centres not stated)	42.4% (inactive)
CCCSc1nc(Nc2ccc(S(N)(=O)=O)cc2)c(C#N)c(-c2ccc(Cl)cc2)n1	67.9% (inactive)
COc1ccc(-c2nc3ccc(C(=O)NN4C(=O)c5ccc([N+](=O)[O-])cc5C4=O)cc3[nH]2)cc1	101% (inactive)
C=C1CC[C@@H]2[C@]3(C)COC(c4cn[nH]c4-c4ccc(Br)cc4)O[C@@H]3CC[C@@]2(C)[C@@H]1C/C=C1/C(=O)OCC1O (some centres not stated)	-68.4% (active)
Cc1cnc(C(=O)NNc2nc3cc(F)ccc3n3c(C(=O)N4CC5CC(C4)N5)ccc23)cn1	53% (inactive)
